# Compound activity as filed in PubChem.
# Rows were chosen to be rich in hits. Some 4.1% of all compounds tested hit in one or more screens of this group.
# TWEAK Fn14 block = inhibitors of TWEAK-Fn14 signaling, primary screen, luciferase reporter cells, uHTS; TWEAK-stimulated Fn14 reporter cells, luciferase luminescence, 8 h; AID 1159606, 2016; inhibition, % at 10 µM; 360,000 tested, 2% active; in the data active = inhibition above about 50%
# LMP1 NFkB inh = EBV LMP1-driven NF-kappaB luciferase reporter inhibitors, primary screen, cell-based, luminescence, single point. inhibition, % at 12.5 µM. LMP1-induced NF-kappaB luciferase reporter cells. 350,000 tested, 0.69% active; in the data active = inhibition above about 41%;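 note: 0% = neutral control wells and 100% = reference inhibitor control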
# TROY NFkB inh = inhibitors of TROY-driven NF-kB signaling, primary screen, Q293 LMP1-TROYcd cells, NF-kB luciferase, uHTS. 360,000 tested, 0.98% active. inhibition, % at 10 µM. Q293 LMP1-TROYcd NF-kB luciferase reporter, 4 h;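 active = compounds whose plate-normalised and pattern-corrected inhibition of the luciferase reporter signal at the single screening dose is 50% or more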
# Shn3 3UTR inh = reduction of Shn3 3'UTR firefly luciferase signal, primary screen, Schnurri-3 inhibitor project, cell-based, Clone20 osteoblasts, set 2 | Clone20 osteoblast Shn3 3'UTR firefly luciferase, 24 h | inhibition, % at 12.5 µM | 360,000 tested, 0.52% active;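 active = mean inhibition of at least 75% with every replicate also reaching 75%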;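 note: 0% = median of neutral control wells and 100% = pilot-screen positive control compound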
# Peg3 promoter = Peg3 promoter-driven luciferase inhibitors, primary screen, cell-based, HeLa, luciferase luminescence. HeLa PEG-Prom luciferase reporter, overnight. inhibition, % at 20 µM. 360,000 tested, 1.7% active;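 active = inhibition of at least 50% at 20 µM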
# MITF TRPM1 inh = inhibitors of MITF-dependent TRPM1 promoter reporter, primary screen, cell-based, SK-MEL-5, single point, luciferase. SK-MEL-5 TRPM1 promoter luciferase, 24 h. inhibition, % at 12.5 µM. 330,000 tested, 0.83% active. AID 488899, 2010;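 active = mean inhibition across replicates of 60% or more, whatever share of single replicates reaches that level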
# The depositor's hits bear a star; ? = inconclusive; . = no result shown.
SMILES,TWEAK Fn14 block,LMP1 NFkB inh,TROY NFkB inh,Shn3 3UTR inh,Peg3 promoter,MITF TRPM1 inh
COc1ccc(CN(C)c2ccc(S(=O)(=O)N3CCN(C)CC3)cc2[N+](=O)[O-])cc1OC,40,24,22,88*,15,13
CCC(C)NCC(=O)Nc1ccc(-c2nc3cc(NC(=O)CNC(C)CC)ccc3o2)cc1 (configuration not stated),-140,-44,-29,9,108*,84*
CC(C)n1ncc2c(C(=O)N3CCN(c4ccc(F)cc4)CC3)cc(-c3ccccc3)nc21,-6,-4,10,10,29,5
COc1ccc2nc3cc(Cl)ccc3c(Nc3ccc(O)c(CN4CCN(C)CC4)c3)c2c1,-112,4,-85,-6,95*,106*
CN(C)CCCN(C(=O)c1ccc(Br)s1)c1nc2cc3c(cc2s1)OCCO3,0,-25,-8,-17,-25,17
CCNc1nc(NC(C)C)nc(N(C#N)C(C)C(=O)N(C)C)n1 (configuration not stated),-4,-5,12,-3,12,9
C=C1C(=O)OC2C=C(CO)CCC=C(CO)CC(OC(=O)C(C)C)C12 (configuration not stated),32,9,-6,-23,64*,30
Cc1ccc(C(=O)NN(CCC(=O)NC(C)(C)C)C2=NS(=O)(=O)c3ccccc32)cc1,9,-12,11,4,16,21
CCN(CC)C(=O)COc1ccc(-c2nnc(N3CCCCC3)c3ccccc23)cc1,-10,11,14,5,8,-11
CC(=O)/C(N=Nc1ccc2c(c1)OCO2)=C(\C)O,25,-22,-12,-13,-168,-48
Cc1ccc(S(=O)(=O)CC(=O)Nc2ccccn2)cc1,3,-3,-12,-8,1,3
CCC1CCCCN1C(=O)CCCOc1ccccc1 (configuration not stated),50*,-23,50*,-8,-130,-48
CCOC(=O)c1cnc(-n2nc(C)cc2C)nc1NNc1nc(C)cc(C)n1,18,-1,-6,-22,-20,14
CSc1ccc(CN2CCc3c([nH]c4ccccc34)C2)cc1,40,3,-16,17,20,18
COn1c2c(c3c4no[n+]([O-])c4ccc31)CCCC2,13,-3,-18,9,4,4
COc1cc(N2CCCC2)c(OC)cc1/C=C(/C#N)c1ccc(Br)cc1,2,3,-15,-12,53*,-12
Nc1ccc(C(=O)n2c3ccccc3c3ccccc32)cc1,37,18,51*,52,-4,55
O=C1CCc2cc(S(=O)(=O)NC(Cc3ccccc3)C(=O)NCCC3=CCCCC3)ccc2N1 (configuration not stated),9,-24,3,-51,5,-2
Fc1ccc(-n2nnc(-c3cnc4ccccc4c3)n2)cc1,94*,?,73*,46,52*,16
O=C(Nc1cccc(Cl)c1)Nc1nc(-c2ccc(Cl)cc2)cs1,25,10,.,37,-31,16
Cc1ccc(C)c(N2CCN(C(=O)Cc3c(C(=O)O)[nH]c4ccc(Cl)cc34)CC2)c1,1,0,7,0,8,11
N=c1c(C(=O)NC2CCCCC2)cc2c(=O)n3ccccc3nc2n1Cc1ccco1,85*,5,19,5,0,-5
CC(C)CCCCCCCCCCCCC(=O)NCC(=O)NC1C(C)OC(Nc2ncnc3nc[nH]c23)C(O)C1O (configuration not stated),97*,92*,77*,92*,100*,69*
COc1ccc(NC(=S)Nc2cccc([N+](=O)[O-])c2)cc1,-21,-2,-62,-9,-48,-6
C=CC(=O)N1C/C(=C/c2ccc(Cl)cc2)C(=O)/C(=C\c2ccc(Cl)cc2)C1,107*,86*,85*,97*,103*,98*
SMILES,TWEAK Fn14 block,LMP1 NFkB inh,TROY NFkB inh,Shn3 3UTR inh,Peg3 promoter,MITF TRPM1 inh
Cn1c(CC(=O)Nc2ccc(Cl)c(Cl)c2)nnc1SCC(=O)N1CCN(c2ccccc2)CC1,51*,8,29,30,27,-10
CCN=c1scc(-c2ccc(F)cc2)n1/N=C/c1ccccn1,24,-20,-21,-71,-306,-84
CN(C)CCOc1ccc(/C(=C(/CCCl)c2ccccc2)c2ccccc2)cc1,-9,5,15,-1,74*,1
CCN1/C(=C/c2ccc3cc(C)cc(C)c3[n+]2CC)Sc2cc(C)ccc21,34,29,31,65,99*,83*
COc1cc(/C=N/O)ccc1Oc1ccc([N+](=O)[O-])cc1[N+](=O)[O-],44,4,42,-16,-12,-1
CCC(C)(C)NC(=O)CN(C(=O)c1snc(C(N)=O)c1N)c1ccc2c(c1)OCCO2,31,10,-9,8,-2,-9
O=P(NC1CCCCC1)(c1ccccc1)c1ccccc1,8,0,9,-32,8,-13
CCOC(=O)c1ccc(N=c2sc(C(=O)OC)cc(=O)n2-c2ccc(C(=O)OCC)cc2)cc1,54*,-2,20,2,99*,30
Cc1sc(N)nc1-c1ccc2c(c1)OCCO2,-6,-10,12,-19,-86,-17
COc1ccc(C)cc1NC(=O)CCS(=O)(=O)c1cc2c(cc1Cl)NC(=O)CO2,3,-4,-6,7,1,4
C/C(=N\NC(=O)c1cc(C)[nH]n1)c1cccs1,19,4,-39,-12,-35,-15
CC(CCCC(C)(C)O)NC(=O)c1cc(COc2ccc3ncccc3c2)on1 (configuration not stated),23,10,17,90*,7,11
OCCCn1c(C2CCCN2c2nc(-c3ccc(Cl)cc3)cs2)nc2cc(Cl)c(N3CCCCC3)cc21 (configuration not stated),7,-15,-2,53,72*,46
COc1ccccc1N(Cc1cc(=O)[nH]c2ccccc12)C(=O)c1ccccc1,81*,-7,82*,6,15,3
CS(=O)(=O)N1CCc2cc(C(=O)N3CCN(c4ccccc4F)CC3)ccc21,16,-1,-20,-18,8,0
O=C(NC(=S)Nc1ccc(N2CCOCC2)cc1)c1ccc2c(c1)OCCO2,51*,2,60*,-32,-90,4
CN(C)CCNC=C(C(=O)Nc1ccc(Cl)cc1Cl)C(=O)Nc1ccc(Cl)cc1Cl,16,-52,54*,-19,91*,19
FC(F)Sc1ccc(NC(=S)N2CCN(c3ccccn3)CC2)cc1,56*,9,12,-34,21,4
